Source: PubChem BioAssay

Assay: blood-stage malaria parasite viability loss – strain 3D7, DAPI fluorescence, 100 nL, primary screen (AID 1184);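 also: parasites grown inside human red blood cells in medium with human serum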
Settings: P. falciparum 3D7 growth, 3 d, higher = more signal

Row | SMILES | z-score
1 | COCCOC(=O)N1C(=O)[C@@]2(c3cc(C#CCCO)ccc31)[C@H](c1ccc(OCCO)cc1)N1[C@H](c3ccccc3)[C@H](c3ccccc3)OC(=O)[C@H]1[C@@H]2C(=O)N1CCc2cc(OC)c(OC)cc2C1 | -1.87
2 | O=C1c2ccccc2C(=O)C2CC([C@H]3Oc4ccccc4S(=O)(=O)N4CCC[C@@H]34)=CCC12 (stereo not given in full) | -1.24
3 | O=[N+]([O-])c1ccc(C[n+]2ccc(-c3ccc(CO)cc3)cc2)o1 | -1.29
4 | Cc1ccc(F)cc1S(=O)(=O)N[C@@H]1CCN(C(=O)c2ccc(OC(C)C)cc2)C1 | -1.21
5 | COCCOC(=O)N1C(=O)[C@@]2(c3cc(C#CCNC(N)=O)ccc31)[C@H](c1ccc(OCCO)cc1)N1[C@H](c3ccccc3)[C@H](c3ccccc3)OC(=O)[C@H]1[C@@H]2C(=O)N1CCN(c2ncccn2)CC1 | -1.91
6 | COCCCNC(=O)[C@]1(CCS(=O)(=O)c2ccccc2)N=C(c2ccc(OCCCO)cc2)O[C@@H]1c1ccccc1 | -2.13
7 | O=C1O[C@H](c2ccccc2)[C@H](c2ccccc2)N2[C@H]1[C@@H](C(=O)N1CCCCCCC1)[C@]1(C(=O)Nc3ccccc31)[C@H]2c1ccc(O)cc1 | 0.61
8 | CN(C)C(=O)[C@]1(Cc2ccccc2N=[N+]=[N-])N=C(c2ccc(OCCCO)cc2)O[C@@H]1c1ccccc1CN=[N+]=[N-] | -2.48
9 | CCOC(=O)C[C@H]1[C@H](OC(=O)Cc2ccc3c(c2)OCO3)[C@@H](NC(=O)c2ccccc2)c2cc(OCCCO)ccc2N1C(=O)c1ccccc1 | -0.385
10 | CCCc1cc2c(n1Cc1ccc(OC)cc1)C(C)C1CN(C(=O)c3ccccc3)C(C)(C(=O)OC)C21 (stereo not given) | -1.42
